Data: PubChem BioAssay (NCI)
The panel holds about 83,000 compounds, 20% with a hit somewhere; the sample as a whole holds those more often.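 Values shown are percent growth following 48 h exposure of cells in 96-well plates to a single concentration of compound; below 10 was considered active.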 Active and inactive are the calls of the source.

How the values were obtained:
Experiment in all cases: NCI-60 one-dose screen, 48 h (100 = growth as untreated, 0 = no growth, -100 = all killed)
Conditions in all cases: 10 µM
NCI-H23 lung = test system: NCI-H23 lung
NCI-H522 lung = test system: NCI-H522 lung
MDA-MB-231 breast = test system: MDA-MB-231 breast
M14 melanoma = test system: M14 melanoma
SK-MEL-5 melanoma = test system: SK-MEL-5 melanoma
UACC-62 melanoma = test system: UACC-62 melanoma
LOX IMVI melanoma = test system: LOX IMVI melanoma
CCRF-CEM leukemia = test system: CCRF-CEM leukemia
SR leukemia = test system: SR leukemia
OVCAR-8 ovarian = test system: OVCAR-8 ovarian
OVCAR-5 ovarian = test system: OVCAR-5 ovarian
SK-OV-3 ovarian = test system: SK-OV-3 ovarian
IGROV1 ovarian = test system: IGROV1 ovarian
HS 578T breast = test system: HS 578T breast
NCI/ADR-RES ovarian = test system: NCI/ADR-RES ovarian
T-47D breast = test system: T-47D breast
SW-620 colon = test system: SW-620 colon
MCF7 breast = test system: MCF7 breast
HCT-116 colon = test system: HCT-116 colon
KM12 colon = test system: KM12 colon

Measured: growth

COc1cc2c(O[C@@H]3OC[C@H](O)[C@H](O)[C@H]3O)c3c(c(-c4ccc5c(c4)OCO5)c2cc1OC)C(=O)OC3
active: SK-MEL-5 melanoma -93.4% | LOX IMVI melanoma -57.7%
inactive: NCI-H23 lung 72.8% | NCI-H522 lung 13.5% | MDA-MB-231 breast 22.9% | M14 melanoma 31.3% | UACC-62 melanoma 20.8% | CCRF-CEM leukemia 46.6% | SR leukemia 14.5% | OVCAR-8 ovarian 22% | OVCAR-5 ovarian 39.4% | SK-OV-3 ovarian 69.1% | IGROV1 ovarian 53% | HS 578T breast 91.1% | NCI/ADR-RES ovarian 90.1% | T-47D breast 18.2% | SW-620 colon 68.8% | MCF7 breast 71.2% | HCT-116 colon 29.1% | KM12 colon 71.6%

Cc1ccc(CNc2nc3ccc(OC/C(=C/F)CN)cc3o2)cn1
inactive: NCI-H23 lung 88.4% | MDA-MB-231 breast 79.6% | M14 melanoma 99.8% | SK-MEL-5 melanoma 98% | UACC-62 melanoma 90.8% | LOX IMVI melanoma 88.4% | CCRF-CEM leukemia 105% | SR leukemia 101% | OVCAR-8 ovarian 108% | OVCAR-5 ovarian 103% | SK-OV-3 ovarian 105% | IGROV1 ovarian 78.5% | HS 578T breast 101% | NCI/ADR-RES ovarian 102% | T-47D breast 101% | SW-620 colon 97.6% | MCF7 breast 88.8% | HCT-116 colon 100% | KM12 colon 103%

COC(=O)[C@H]1[C@@H](O)[C@@]2(O)c3c(OC)cc(OC)cc3O[C@@]2(c2ccc(OC)cc2)[C@@H]1c1ccccc1
active: NCI-H23 lung -12% | NCI-H522 lung -28.7% | MDA-MB-231 breast -5.45% | M14 melanoma -1.79% | SK-MEL-5 melanoma -55.8% | UACC-62 melanoma -14.9% | LOX IMVI melanoma -38.6% | CCRF-CEM leukemia 4.76% | OVCAR-8 ovarian -11.6% | OVCAR-5 ovarian -6.47% | SK-OV-3 ovarian -12.2% | IGROV1 ovarian -17.3% | HS 578T breast -5.48% | NCI/ADR-RES ovarian 0.819% | T-47D breast -11.7% | SW-620 colon 3.66% | MCF7 breast -0.926% | HCT-116 colon -6.31% | KM12 colon 3.23%
inactive: SR leukemia 13.2%

CC1=C[C@H]2O[C@@H]3C[C@H]4OC(=O)/C=C\C=C\[C@H]([C@@H](C)O)OCC[C@@H](C)[C@H](O)C(=O)OC[C@@]2(CC1)[C@]4(C)[C@]31CO1
active: NCI-H23 lung -36.6% | NCI-H522 lung -43.4% | MDA-MB-231 breast -25.2% | M14 melanoma -76% | SK-MEL-5 melanoma -90.2% | UACC-62 melanoma -66.6% | LOX IMVI melanoma -79% | CCRF-CEM leukemia -7.82% | SR leukemia -10.5% | OVCAR-8 ovarian -12.8% | OVCAR-5 ovarian -16.8% | SK-OV-3 ovarian -18.6% | IGROV1 ovarian -13.4% | HS 578T breast -6.56% | NCI/ADR-RES ovarian -24.9% | T-47D breast -19% | SW-620 colon 0.381% | MCF7 breast -7.85% | HCT-116 colon -27.7% | KM12 colon 4.84%

COc1cc2c(cc1OC)[C@@H]1N(CC2)C(=O)c2ccccc2[C@@]1(C)C(=O)O
inactive: NCI-H23 lung 102% | NCI-H522 lung 99.8% | MDA-MB-231 breast 101% | SK-MEL-5 melanoma 101% | UACC-62 melanoma 95.8% | LOX IMVI melanoma 105% | CCRF-CEM leukemia 105% | SR leukemia 117% | OVCAR-8 ovarian 104% | OVCAR-5 ovarian 106% | SK-OV-3 ovarian 113% | IGROV1 ovarian 106% | HS 578T breast 108% | NCI/ADR-RES ovarian 106% | T-47D breast 116% | SW-620 colon 109% | MCF7 breast 97.4% | HCT-116 colon 111% | KM12 colon 113%

CC1=C[C@H]2O[C@@H]3C[C@@H](O)[C@](C)([C@@]2(C)CC1)[C@@]31CO1
inactive: NCI-H23 lung 28.4% | NCI-H522 lung 31% | MDA-MB-231 breast 42.4% | SK-MEL-5 melanoma 12.1% | UACC-62 melanoma 44.5% | LOX IMVI melanoma 13.6% | CCRF-CEM leukemia 13.8% | SR leukemia 18.1% | OVCAR-8 ovarian 27.7% | OVCAR-5 ovarian 78.9% | SK-OV-3 ovarian 22.9% | IGROV1 ovarian 28.3% | HS 578T breast 37.8% | NCI/ADR-RES ovarian 36.1% | T-47D breast 29.6% | SW-620 colon 24% | MCF7 breast 17.6% | KM12 colon 26.1%
active: M14 melanoma 6.68% | HCT-116 colon 7.52%

CN(CCF)/N=N/c1nc[nH]c1C(N)=O
inactive: NCI-H23 lung 77% | NCI-H522 lung 64.2% | MDA-MB-231 breast 39.5% | M14 melanoma 23.3% | SK-MEL-5 melanoma 74.6% | UACC-62 melanoma 31.2% | LOX IMVI melanoma 17.5% | CCRF-CEM leukemia 20.8% | SR leukemia 22.3% | OVCAR-8 ovarian 27% | OVCAR-5 ovarian 62.8% | IGROV1 ovarian 44% | HS 578T breast 93.1% | NCI/ADR-RES ovarian 32.5% | T-47D breast 57.3% | SW-620 colon 25.9% | MCF7 breast 36.2% | HCT-116 colon 24% | KM12 colon 58.9%
active: SK-OV-3 ovarian -4.12%
